High-throughput results as filed in PubChem.
TWEAK Fn14 block = inhibitors of TWEAK-Fn14 signaling, primary screen, luciferase reporter cells, uHTS; TWEAK-stimulated Fn14 reporter cells, luciferase luminescence, 8 h; inhibition, % at 10 µM; actives 2% (n = 360,000); in the data active = inhibition above about 50%
HIF-2a block = HIF-2a reporter inhibitors, primary screen, luminescence, 786-0 RCC cells; inhibition, % at 18.8 µM; actives 0.72% (n = 360,000); AID 624352, 2012; 786-0 RCC cells HIF-2a reporter, luciferase luminescence, overnight;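 active = inhibition of the luminescence signal of 40% or more relative to plate controls, in a single-dose primary screen at 18.75 µM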
KKLEB tox = cytotoxicity in KKLEB CF airway cells, primary screen, cytotoxicity control for CF NF-kB inhibitor project, cell-based, uHTS, fluorescence assay plates | KKLEB CF airway cells viability, ATPlite luminescence, overnight; stronger effect = lower value; cells stimulated with P. aeruginosa culture filtrate | AID 602141, 2011 | activity change (cytotoxicity), % at 5 µM | actives 0.36% (n = 360,000);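 active = corrected activity change at or below -50% at 5 µM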
CF NFkB inh = inhibitors of PAF-induced NF-kB signaling, primary screen, cell-based, GFP fluorescence, uHTS; KKLEB NF-kB-GFP reporter, GFP fluorescence overnight; inhibition, % at 5 µM; actives 0.86% (n = 360,000);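 active = at least 50% inhibition at 5 µM, scaled per plate between neutral and stimulator controls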;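 also: PAF is a Pseudomonas aeruginosa culture filtrate used as stimulus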
TROY NFkB inh = inhibitors of TROY-driven NF-kB signaling, primary screen, Q293 LMP1-TROYcd cells, NF-kB luciferase, uHTS; Q293 LMP1-TROYcd NF-kB luciferase reporter, 4 h; actives 0.98% (n = 360,000); inhibition, % at 10 µM;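 active = compounds whose plate-normalised and pattern-corrected inhibition of the luciferase reporter signal at the single screening dose is 50% or more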
Peg3 promoter = Peg3 promoter-driven luciferase inhibitors, primary screen, cell-based, HeLa, luciferase luminescence | HeLa PEG-Prom luciferase reporter, overnight | inhibition, % at 20 µM | actives 1.7% (n = 360,000);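 active = inhibition of at least 50% at 20 µM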
Numbers stand for hits; – = inactive; · = not tested or not shown. An excerpt weighted towards active compounds, which were near 4% of everything screened.

SMILES	TWEAK Fn14 block	HIF-2a block	KKLEB tox	CF NFkB inh	TROY NFkB inh	Peg3 promoter
N#Cc1c(-c2ccccc2)nc(SCC(=O)N2c3ccccc3Sc3ccccc32)[nH]c1=O	–	–	–	–	55	–
COC(=O)c1onc(-c2ccccc2)c1C(=O)OC	–	–	–	–	–	–
CC(=O)c1ccc(NC(=S)Nc2ccc(N3CCOCC3)cc2)cc1	–	–	–	–	51	–
COc1cccc(CN(CC(=O)NC2CCCC2)C(=O)CCC(=O)Nc2cc(C)on2)c1	–	–	–	–	–	–
CC1=CC(=O)C(C(C)C)=C/C1=C(\c1cc(C(C)C)c(OP(=O)(O)O)cc1C)c1ccccc1C(=O)O	–	–	–	–	–	67.0
CC1CCN(C(=O)COC(=O)c2cccs2)CC1	58	–	–	–	–	–
Cc1cc(OC(C)C(=O)NCCc2c[nH]c3ccccc23)c2c(C)cc(=O)oc2c1 (configuration not stated)	–	–	–	–	–	–
CCOC(=O)c1ccc([N+](=O)[O-])c(CS(=O)(=O)c2ccc(Cl)cc2)c1	–	–	–	–	–	–
Cc1nnc(NC(=O)C2CCN(S(=O)(=O)c3cc([N+](=O)[O-])ccc3Cl)CC2)o1	–	–	–	–	–	–
COc1cc(/C=N/Nc2ccc(C(=O)O)cc2)ccc1O	71.5	–	–	–	–	–
COC(=O)C1=C(C)N(Cc2ccccc2)C(=NCC(C)C)N[C@H]1c1cccc(C(F)(F)F)c1	–	–	–	–	–	103
Cc1ccc(-n2cccn2)c(CN2CCCC(C(=O)c3ccc4c(c3)OCO4)C2)c1 (configuration not stated)	–	–	–	–	–	–
CCn1c(COc2ccc(=O)n(-c3ccccc3)n2)nnc1SCc1cccc(OC)c1	–	–	–	–	–	–
CCC1Nc2ncnc(N3CCc4ccccc4C3)c2N(Cc2ccc(Cl)cc2)C1=O (configuration not stated)	–	–	–	–	–	–
CC1(C)CC(N=c2cc(-c3ccccc3)oc3ccc(Cl)cc23)CC(C)(C)N1	–	–	–	–	–	107.6
C=CCn1c(SCC(=O)c2[nH]c(C)c(C(=O)OCC)c2C)nc2scc(-c3ccccc3)c2c1=O	–	–	–	–	–	–
CCc1ccc(C(=O)NC(=S)Nc2ccc(N3CCOCC3)cc2)cc1	–	–	–	–	53	–
COc1ccc(C(=O)Nc2cccc3cccnc23)cc1OC	–	–	–	–	–	–
Cc1ccc(/C=C/C(=O)NC2=NCCS2)cc1	52	–	–	–	–	–
Cn1c(N)c(C(=O)CN2CCc3ccccc3C2)c(=O)n(C)c1=O	–	–	–	–	–	–
c1ccc(-c2csc(NNC3=NCCCCC3)n2)cc1	–	–	–	–	52.8	–
CCN1CCN(c2ccc(S(=O)(=O)N3CCOCC3)cc2NC(=O)C2CCC(C(C)(C)C)CC2)CC1 (configuration not stated)	–	–	–	–	–	–
CN(C)S(=O)(=O)c1cccc(NC(=O)c2cncc(Br)c2)c1	–	–	–	–	–	–
O=C(/C=C/c1ccccc1)c1ccc(NC2=NCCCS2)cc1	–	–	–	–	–	–
CC(=O)COc1ncn(-c2ccccc2)n1	87	–	–	–	·	–
SMILES	TWEAK Fn14 block	HIF-2a block	KKLEB tox	CF NFkB inh	TROY NFkB inh	Peg3 promoter
CC(C)NC1=C(Cl)C(=O)c2ccccc2C1=O	–	–	–	50.1	–	–
Cc1cc2cc(CCNC(=O)c3cccc([N+](=O)[O-])c3)c(=O)[nH]c2cc1C	–	–	–	–	–	–
O=C(NCCc1cccs1)c1ccc(Cl)cc1	59	–	–	–	–	–
Nc1ccc(C(=O)N/N=C/c2sc(N3CCOCC3)nc2-c2ccccc2)cc1	–	–	–	–	–	–
CCOc1cc(/C=C/C(=O)c2ccc3c(c2)OCCO3)ccc1OCC(=O)N(C)C	–	–	–	–	–	63
CCOCCCn1c(SCC(=O)Nc2cccc(S(=O)(=O)NC3=NCCCCC3)c2)nc2ccccc2c1=O	–	–	–	–	–	–
N#Cc1ccc(NC(=O)Nc2ccc(Oc3ccc(NC(=O)Nc4ccc(C#N)cc4)cc3)cc2)cc1	105.3	–	–	–	61.8	57.2
CN(C)CCN(C(=O)c1ccco1)c1nc2cc3c(cc2s1)OCCO3	–	–	–	–	–	–
Cc1nc2cc(NC(=O)c3ccc(Cl)cc3)ccc2n1C	50	–	–	–	–	–
CC(=O)c1ccc(N2CCN(c3ccc(S(=O)(=O)NCCCN(C)C)cc3[N+](=O)[O-])CC2)cc1	–	–	–	–	–	79
CC(=O)OCC(=O)[C@@]1(O)CC[C@H]2[C@@H]3CCC4=CC(=O)C=C[C@]4(C)[C@H]3[C@@H](O)C[C@@]21C	–	–	–	80	–	–
Cc1c2c(n3c(nc4ccccc43)c1C#N)N(CCN1CCOCC1)CC2	–	–	–	–	–	–
COc1ccc(NS(=O)(=O)c2ccc3c(c2)OCCO3)cc1OC	–	–	–	–	–	–
COc1ccc(Br)cc1CN1CCN(Cc2c[nH]c3ccccc23)CC1	–	–	–	–	–	52
CC(C)c1nc(C#N)c(NN)o1	–	–	–	–	–	–
CCC(C)(C)C1CCc2[nH]nc(C(=O)NN)c2C1 (configuration not stated)	–	–	–	–	69.2	–
CC(NC(=O)NCCCn1ccnc1)(C(F)(F)F)C(F)(F)F	–	–	–	–	–	–
Cc1c(C(=O)Nc2ccc(F)cc2)oc2ccc(S(=O)(=O)N3CCCC3)cc12	–	–	–	–	–	–
COc1ccc([N+](=O)[O-])cc1COc1ccc2c(-c3ccccc3)cc(=O)oc2c1	–	–	-52	67	–	–
CCN1CCN(c2ccc(S(=O)(=O)N3CCCCC3)cc2NC(=O)/C=C/c2ccc(OC(F)F)cc2)CC1	–	–	–	–	–	96
COC(=O)C1=CN(C(C)C)C=C(C(=O)OC)C1c1cc2c(cc1Br)OCO2	–	–	–	–	–	–
CCC1c2ccc(C)n2CCN1C(=O)Nc1ccccc1OC (configuration not stated)	–	–	–	–	–	–
O=C(/C=C/c1ccco1)NCC1(c2ccccc2)CCCC1	89	–	–	–	87	–
